PrPC TRFRET: inhibitors of human cell surface prion protein PrPC, primary screen, cell-based, TR-FRET; Major prion protein (Homo sapiens), P04156; TR-FRET read-out; inhibition, % at 13.8 µM; hit rate 0.43% among 370,000; AID 720596, 2013; in the data active = inhibition above about 24%
SARS 3CLpro inh: SARS-CoV 3CLpro protease inhibitors, primary screen, biochemical, quenched FRET; recombinant SARS-CoV 3CLpro, quenched FRET peptide cleavage; hit rate 0.14% among 290,000; inhibition, % at 6 µM; in the data active = inhibition above about 12%
VHR inh abs: VHR1 phosphatase inhibitors, primary screen, biochemical, absorbance, uHTS; inhibition, % at 13.3 µM; hit rate 0.52% among 290,000; AID 1654, 2009; recombinant VHR phosphatase, pNPP absorbance; in the data active = inhibition above about 50%
BJeLR lethal: MLPCN primary cell-based screen for lethality selective to Ras in HRASV12 cells; BJeLR (HRASV12) viability, CellTiter-Glo ATP luminescence, 48 h; inhibition, % (concentration not given with the values); hit rate 0.17% among 300,000; AID 1554, 2009; in the data active = inhibition above about 50%
PrPC TRFRET cf: confirmation of inhibitors of cell surface human prion protein, confirmation, cell-based, TR-FRET | shares compounds with PrPC TRFRET | cell surface PrPC level | inhibition, % at 13.8 µM | hit rate 65% among 1,500 | AID 743200, 2013; in the data active = inhibition above about 25%
LD9 cytotox: cytotoxicity in LD9 cells, cytotoxicity control for cell surface PrPc inhibitor project, cell-based, luminescence, high throughput; inhibition, % at 13.8 µM; AID 743201, 2013; luminescence viability; hit rate 29% among 1,500; shares compounds with PrPC TRFRET; in the data active = inhibition above about 9.5%
Each line names hits and unclear results; the compound was inactive in the other large screens (follow-up assays come after a bar, where shown). A selection: hits, their analogues and other compounds. The true share with any hit is near 1.1%.

C[C@@H]1ON(C)[C@H]2C[C@H]3c4cc(-c5ccc(F)cc5)ccc4CCN3C[C@@H]12	none (no result: SARS 3CLpro inh, VHR inh abs, BJeLR lethal)
Fc1ccc(-n2nnnc2-c2cnc(-c3cccs3)nc2C(F)(F)F)cc1	PrPC TRFRET 53 | PrPC TRFRET cf 48 | LD9 cytotox 40
Cc1cc(NC(=O)CSc2nc(-c3cccs3)nc3ccccc23)no1	PrPC TRFRET 44 (no result: SARS 3CLpro inh, VHR inh abs, BJeLR lethal) | PrPC TRFRET cf 102 | LD9 cytotox inactive
N#Cc1c([N+](=O)[O-])cc([N+](=O)[O-])cc1S(=O)(=O)Cc1ccccc1	PrPC TRFRET 41.9 (no result: SARS 3CLpro inh, VHR inh abs, BJeLR lethal) | PrPC TRFRET cf 84.4 | LD9 cytotox 98.1
COc1ccc2nc3cc(Cl)ccc3c(Nc3cc(CN4CCCC4)c(O)c(CN4CCCC4)c3)c2n1	PrPC TRFRET 45 | PrPC TRFRET cf 42 | LD9 cytotox 37
Cc1ccccc1OCC(=O)Nc1ccc(Cc2ccncc2)cc1	PrPC TRFRET 24.9 | PrPC TRFRET cf inactive | LD9 cytotox inactive
CC(=O)NC(CSc1cc(C)nc2ccc(Br)cc12)C(=O)O (stereo unspecified)	PrPC TRFRET 31.5 | PrPC TRFRET cf 57.3 | LD9 cytotox inactive
NS(=O)(=O)c1ccc(CCNC(=O)c2cc(-c3ccccn3)nc3ccc(Br)cc23)cc1	PrPC TRFRET 29 | PrPC TRFRET cf 48 | LD9 cytotox 21
CC(Oc1ccc(Cl)cc1Cl)C(=O)Nc1ccc(S(=O)(=O)Nc2cnc3ccccc3n2)cc1 (stereo unspecified)	none (no result: PrPC TRFRET)
COCc1cc(N2CCNC[C@H]2C)ccc1N1C[C@@H](C)O[C@@H](C)C1	none (no result: SARS 3CLpro inh, VHR inh abs, BJeLR lethal)
Cc1cc(C)c(S(=O)(=O)NCc2cccnc2)c(C)c1	PrPC TRFRET 46 | PrPC TRFRET cf 35 | LD9 cytotox inactive
CNC(=O)c1nnsc1S(=O)(=O)c1ccc(Cl)cc1	PrPC TRFRET 25 | PrPC TRFRET cf inactive | LD9 cytotox 80
COC(=O)[C@]1(Cc2ccccc2)NC=C(C(=O)c2ccccc2)[C@@H]1c1cccs1	none (no result: SARS 3CLpro inh, VHR inh abs, BJeLR lethal)
CCOC(=O)C(CC)Sc1cc(C)nc2ccc(OC)cc12 (stereo unspecified)	PrPC TRFRET 31.8 | PrPC TRFRET cf 60.2 | LD9 cytotox inactive
NC(=O)c1cc(NC(=O)c2ccc(NS(=O)(=O)c3cccs3)cc2)cc(C(N)=O)c1	PrPC TRFRET 33 | PrPC TRFRET cf 35 | LD9 cytotox inactive
COc1ccc(NC(=O)Nc2ccc(Cc3ccncc3)cc2)c(OC)c1	PrPC TRFRET 26 | PrPC TRFRET cf inactive | LD9 cytotox inactive
C=CCN1C(=O)[C@@H](CC(=O)NCc2ccc(C)o2)[C@]2(C(=O)OCC)CCCCC/C=C/12	none (no result: SARS 3CLpro inh, VHR inh abs, BJeLR lethal)
Cc1ccc(-n2ncc(Br)c(Br)c2=O)cc1	none (no result: PrPC TRFRET)
CCOc1ccccc1N1CC(C(=O)Nc2cc(S(C)(=O)=O)ccc2Cl)CC1=O (stereo unspecified)	none (no result: SARS 3CLpro inh, VHR inh abs)
CC(=O)Nc1ccc(NC(=O)C2CCN(S(C)(=O)=O)CC2)cc1	none (no result: SARS 3CLpro inh, VHR inh abs, BJeLR lethal)
CSc1sc(-c2ccnc(SCC(=O)C(C)(C)C)n2)c2c1C(=O)CC(C)(C)C2	PrPC TRFRET 32 | PrPC TRFRET cf 48 | LD9 cytotox inactive
CCOc1ccc(-c2cncc3nccn23)cc1	none (no result: SARS 3CLpro inh, VHR inh abs, BJeLR lethal)
O=C(Cn1ncc2c([nH]c3ccccc32)c1=O)Nc1cccnc1	none
CC1CC(C)C(=O)C(C(CC2CC(=O)NC(=O)C2)OC(=O)CC(=O)c2ccccc2)C1 (stereo unspecified)	PrPC TRFRET 85 (no result: SARS 3CLpro inh, VHR inh abs, BJeLR lethal) | PrPC TRFRET cf 95 | LD9 cytotox 31
c1ccc(Cn2nnnc2C(c2cccs2)N2CCCCCC2)cc1 (stereo unspecified)	PrPC TRFRET 28.5 | PrPC TRFRET cf inactive | LD9 cytotox inactive
Cc1cc2c(c(=O)o1)[C@@]1(C(=O)N(C)c3ccccc31)C1=C(CC(C)(C)CC1=O)O2	none (no result: SARS 3CLpro inh, VHR inh abs, BJeLR lethal)
Cc1nnc(SCC(=O)N(C)c2ccccc2)n1-n1cccc1	none (no result: PrPC TRFRET, SARS 3CLpro inh, VHR inh abs)
Cc1ccc(-c2cc(C(=O)N(C)Cc3cnn(C)c3C)c3cc(Br)ccc3n2)cc1	PrPC TRFRET 75.2 | PrPC TRFRET cf 90.4 | LD9 cytotox inactive
CCc1cc2cc(C)c(C)cc2nc1SCC(=O)Nc1cc(C)on1	none
c1ccc(-c2nc3nonc3c3nc4ccccc4n23)cc1	none
O=C(/C=C/c1ccc(OC(F)F)cc1)Nc1cccc(S(=O)(=O)N2CCOCC2)c1	none
COc1ccc(S(=O)(=O)N2CCOCC2)cc1OC	none
O=c1[nH]c(N/N=C/c2ccc(O)cc2)nc2ccccc12	none
CCCOC(=S)NC(=O)c1sc2ccccc2c1Cl	PrPC TRFRET 32 | PrPC TRFRET cf 38 | LD9 cytotox inactive
O=C(NC(=S)NCCO)c1sc2ccccc2c1Cl	PrPC TRFRET 78 | PrPC TRFRET cf 80 | LD9 cytotox inactive
COc1ccc(C(=O)c2c3ccccc3[n+]([O-])n2CCC(N)=O)cc1	none (no result: SARS 3CLpro inh, VHR inh abs)
Cc1cc(C)nc(NS(=O)(=O)c2ccc(NC(=O)Cc3ccccc3)cc2)n1	none
COC(=O)C1=C(C)N(Cc2ccccc2C(F)(F)F)C(=NCc2ccc(OC)cc2)NC1c1ccc(F)cc1 (stereo unspecified)	none (no result: SARS 3CLpro inh, VHR inh abs, BJeLR lethal)
COc1ccc(C(C)=O)cc1CSc1nnc(-c2ccc(Cl)cc2)n1-c1ccccc1	PrPC TRFRET 56 | PrPC TRFRET cf inactive | LD9 cytotox inactive
COCCNC(=O)CSc1cc(-c2ccccc2)c2ccc(OC)cc2n1	PrPC TRFRET 33 | PrPC TRFRET cf 37 | LD9 cytotox inactive
CC(=O)c1sc(NC(=O)C(C)C)nc1C	PrPC TRFRET 33 | PrPC TRFRET cf 35 | LD9 cytotox inactive
CCCCc1c(-c2ccc(F)cc2F)ncn1CCc1ccccc1OC	none (no result: SARS 3CLpro inh, VHR inh abs, BJeLR lethal)
N#CNC(=Nc1cccc(F)c1)SCc1cccc(F)c1	none
CC1CCCN(CCCNC(=O)c2ccc(CS(=O)(=O)Cc3cccc(Cl)c3)o2)C1 (stereo unspecified)	none
CC(=O)c1ccc(NC(=O)Nc2ccc(Cl)cc2)cc1	PrPC TRFRET 28.3 | PrPC TRFRET cf inactive | LD9 cytotox inactive
CC(=O)c1sc(NC(=O)c2c(F)cccc2F)nc1-c1ccccc1	PrPC TRFRET 25 | PrPC TRFRET cf inactive | LD9 cytotox inactive
O=C(Nc1ccc(F)cc1)c1nc(S(=O)(=O)Cc2ccccc2)ncc1Cl	PrPC TRFRET 66 | PrPC TRFRET cf 64 | LD9 cytotox 94
O=C1CCN(CCc2ccccc2)CCN1[C@H](COc1ccccc1)c1ccccc1	none
O=C(Nc1nnc(-c2ccccc2Cl)o1)c1ccco1	none
COCCNC(=O)C(c1ccc(C)o1)N(Cc1ccc(OC)cc1)C(=O)Cn1nnc2ccccc21 (stereo unspecified)	none
CC(C)(C)c1ccc(-n2nc(C#N)c(Cl)cc2=O)cc1	PrPC TRFRET 69, BJeLR lethal 56 | PrPC TRFRET cf 70 | LD9 cytotox 98
CCCc1nc(SCC(=O)Nc2cc(C)on2)c2ccccc2n1	PrPC TRFRET 123 | PrPC TRFRET cf 120 | LD9 cytotox inactive
O=C(c1ccc(F)c(F)c1)N1CCC2(CC1)NCCc1[nH]cnc12	none

Screens as filed in PubChem.
